Bioassay records deposited in PubChem by several laboratories.
Sampled rows, rich in hits. Any-hit rate of the full collection: about 4%.
Rv3671c inh – Rv3671c serine protease inhibitors, primary screen, biochemical, fluorescence polarization, M. tuberculosis H37Rv; inhibition, % at 5.96 µM; actives 0.048% (n = 320,000); AID 2606, 2010; in the data active = inhibition above about 38%;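 also: extracellular domain of Rv3671c used as enzyme; 0% = enzyme with DMSO and 100% = no enzyme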
Mtb UGM inh – M. tuberculosis UGM enzyme inhibitors, primary screen, biochemical, fluorescence polarization, single point | inhibition, % at 10 µM | actives 0.06% (n = 320,000) | UDP-galactopyranose mutase (Mycobacterium tuberculosis (strain ATCC 25618 / H37Rv)), … | purified UGM, fluorescence polarization probe displacement; in the data active = inhibition above about 10%, passing the limit was not always enough; inconclusive = no clear call, values can overlap the other calls
Target sequence (P9WIQ1 whole entry, looked up): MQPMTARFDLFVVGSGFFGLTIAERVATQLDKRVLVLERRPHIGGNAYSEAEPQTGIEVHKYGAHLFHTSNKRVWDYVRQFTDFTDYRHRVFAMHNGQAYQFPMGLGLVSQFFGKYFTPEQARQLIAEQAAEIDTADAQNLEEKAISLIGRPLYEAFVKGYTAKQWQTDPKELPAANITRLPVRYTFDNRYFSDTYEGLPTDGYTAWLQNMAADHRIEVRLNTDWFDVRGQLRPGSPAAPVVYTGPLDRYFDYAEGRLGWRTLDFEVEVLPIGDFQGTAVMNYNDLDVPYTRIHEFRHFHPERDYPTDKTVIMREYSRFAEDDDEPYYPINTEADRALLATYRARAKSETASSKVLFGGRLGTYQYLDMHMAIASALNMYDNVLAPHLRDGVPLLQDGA
Mtb bLac sens – beta-lactam sensitization of Mtb H37Rv, H37Rv | M. tuberculosis H37Rv growth with meropenem, percent inhibition | inhibition, % at 25 µM | actives 0.27% (n = 330,000) | AID 434955, 2010; call rule not given here;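 also: growth measured after seven days incubation then overnight dye step; 0% = bacteria only wells and 100% = bacteria with antibiotic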
GDH-TPI inh – GDH-TPI coupling enzyme inhibitors, primary screen, artefact control for M. tuberculosis FBA inhibitor project, biochemical, absorbance, full deck; GDH-TPI coupled enzyme counterscreen, NADH absorbance; inhibition, % at 4.8 µM; actives 1.2% (n = 360,000); in the data active = inhibition above about 30%;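 also: 0% = DMSO wells and 100% = wells lacking the enzyme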
RecA intein inh – Mtb RecA intein splicing inhibitors, primary screen, biochemical, fluorescence, HTS; actives 0.75% (n = 290,000); AID 2221, 2009; Protein RecA (Mycobacterium tuberculosis (strain ATCC 25618 / H37Rv)), P9WHJ3; cell-free RecA intein splicing; inhibition, % (no concentration beside the values); in the data active = inhibition above about 30%; inconclusive = no clear call, values can overlap the other calls;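 also: 0% = vehicle wells and 100% = reference inhibitor control wells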
FBA Mtb inh – Mtb FBA enzyme inhibitors, primary screen, biochemical, fluorescence, strain H37Rv; Fructose-bisphosphate aldolase (Mycobacterium tuberculosis (strain ATCC 25618 / H37Rv)), …; purified M. tuberculosis FBA, fluorescence read-out; inhibition, % at 1 µM; actives 2.3% (n = 360,000); AID 588726, 2011; in the data active = inhibition above about 27%;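 also: 0% = vehicle and 100% = reference inhibitor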
* marks the source's active call; other numbers are inactive results; ? = inconclusive; · = no result given; + = active, no number.

SMILES	Rv3671c inh	Mtb UGM inh	Mtb bLac sens	GDH-TPI inh	RecA intein inh	FBA Mtb inh
CC(=O)Nc1ccc(N=Nc2ccccc2)cc1[N+](=O)[O-]	·	·	·	31*	·	0
CN1CCN(c2ccc(NC(=S)NC(=O)/C=C/c3ccco3)cc2)CC1	-5	-1	1	31*	0	-2
O=C(Oc1ccc2ccc(=O)oc2c1)c1ccco1	-1	1	-6	4	-1	+
Cc1nc(-c2ccccc2)cc(=O)[nH]1	5	-1	-8	-3	-2	1
CCOc1ccc(N=NC2C(=O)N(C(N)=S)N=C2C)cc1 (stereo unspecified)	10	5	86	3	3	-11
Cc1cccc2c(N=O)c(O)n(CCc3ccccc3)c12	-69	-2	1	9	2	-3
N#C/C(=C\c1ccc[nH]1)C(=O)N1CCCCC1	3	0	-4	31*	0	0
O=C(N/N=C/c1ccc[nH]1)c1ccccc1[N+](=O)[O-]	-5	1	2	13	-2	1
Cc1cn2c(N)c(/C=C3\C=Nc4ccccc43)c(=O)nc2s1	-29	6	-8	0	·	-11
NC(=S)N/N=C/c1ccc(-c2cccc([N+](=O)[O-])c2)o1	-4	3	93	50*	-1	-2
CC(C)OC(=O)/C(=C/c1ccc2c(c1)c1ccccc1n2C)NC(=O)c1ccccc1	-26	0	6	34*	1	0
COc1cc(Cl)ccc1OC1(C)CCN(Cc2ccc(-c3ccccn3)cc2)C1 (stereo unspecified)	·	·	·	5	·	1
O=C(Nc1ccc(-c2nc3ccccc3o2)c(O)c1)c1cc(-n2cnnc2)ccc1Cl	-3	-2	8	43*	·	13
O=C(CCNS(=O)(=O)c1ccc(F)cc1)N1CCN(c2ncccn2)CC1	·	·	·	4	·	1
Cc1noc(/C=C/c2ccco2)c1S(=O)(=O)N1CCC(C(=O)NCc2ccco2)CC1	-7	-2	-1	34*	7	1
CCOc1ccc2c(c1)c(N=NC(=N)N)c(O)n2C	3	-2	3	17	3	-7
Cc1ccc(C)c(S(=O)(=O)N2CCN(C(C(=O)Nc3ccc(F)cc3)c3ccccc3)CC2)c1 (stereo unspecified)	-44	1	-5	9	1	3
O=C(NCc1ccc(F)cc1)c1cc(C2CCCCN2C(=O)CCc2ccccc2)on1 (stereo unspecified)	·	·	·	-3	·	-2
Cc1ccc(S(=O)(=O)CC(=O)c2cc3cccc(C)c3oc2=O)cc1	2	2	7	3	2	3
CC1CCN(CCCNC(=O)c2n[nH]c(=O)c3ccccc23)CC1	-2	-1	-8	7	0	1
CCCC(=O)N(Cc1cc(=O)[nH]c2ccccc12)c1ccc(OC)cc1	6	1	-11	3	5	-3
Cn1nccc1C(=O)Nc1nnc(C2CC2)s1	0	3	-8	8	2	0
COc1ccc2cc3cc(C(=O)NCCN4CCc5ccccc5C4)oc3nc2c1	-8	1	2	38*	·	188*
COc1ccc(CNC(=O)CN(Cc2ccco2)C(=O)CCC(=O)Nc2ccccn2)cc1	-4	4	3	2	4	3
Cc1ccc(-c2csc(N3C(=N)SCC3=O)n2)cc1	-4	-1	-4	·	-8	·
SMILES	Rv3671c inh	Mtb UGM inh	Mtb bLac sens	GDH-TPI inh	RecA intein inh	FBA Mtb inh
O=C(O)c1nc(-c2ccccc2)c(C(=O)NC2CC2)[nH]1	·	·	·	·	·	1
Cc1ccc(-c2nc(C#N)c(NCCc3ccccn3)o2)cc1	-7	2	8	16	1	10
CCCCNC(=S)N/N=C/c1cccc(OCC)c1O	1	0	96	33*	1	1
COc1cc(SC)ccc1C(=O)OCC(=O)N1CCN(C(C)=O)CC1	-1	0	2	0	-5	1
COc1ccc(/C=C/C(=O)O/N=C(\N)c2ccccc2)cc1OC	-6	0	5	40*	4	6
COCCn1nnnc1CN1CCN(c2cccc(C(F)(F)F)c2)CC1	-1	4	-1	-5	4	191*
COCCSc1nc2sc3c(c2c(=O)n1-c1ccccc1)CCN(C)C3	0	1	·	31*	2	13
COc1cccc(/C=N/NC(=O)c2[nH]c(C)c(C(=O)N/N=C/c3cccc(OC)c3)c2C)c1	-8	-2	3	42*	3	-5
N#C/C(=C\c1c(N2CCCCC2)nc2ccccn2c1=O)C(=O)NC1CCS(=O)(=O)C1 (stereo unspecified)	-1	-3	?	13	-360	6
CCOC(=O)C1CCCN(C(=O)C2(c3ccc(Cl)cc3)CCCC2)CC1 (stereo unspecified)	·	·	·	-9	·	4
Cc1ccc(C)c(N2C(=O)c3ccc(C(=O)Nc4ccccn4)cc3C2=O)c1	·	·	·	0	·	-4
COc1ccc(CNC(=O)C[C@H]2C[C@H](C(=O)N(C(C)C)C(C)C)[C@@]3(C)c4[nH]c5cc(-c6ccco6)ccc5c4CCN3C2=O)cc1OC	·	·	·	4	·	19
CC(=O)Nc1sc2c(c1-c1nc3ccccc3s1)CCN(C(C)C)C2	5	-3	97	33*	·	8
Cn1c(/C(C#N)=C/Nc2ccccn2)nc2ccccc21	-6	2	70	31*	-188	4
O=C(CN(C(=O)c1csnn1)c1ccc2c(c1)OCCO2)NCc1ccccc1	4	0	-4	6	-6	1
COC(=O)c1sc2nc(-c3ccco3)ccc2c1N	5	2	-12	18	-6	2
CC(C)CNC(=O)c1c(N)n(Cc2ccco2)c2nc3ccccc3nc12	-34	0	28	12	-197	55*
Cc1[nH]c2ccc(C(=O)NCCN3CCOCC3)cc2c1C	-12	1	-1	6	-3	5
COc1ccc(N2CCN(C(=O)c3cc(=O)c4cc(C)c(C)cc4o3)CC2)cc1	-4	-2	-1	8	-2	-2
Cc1ccc(C2CC(c3ccccc3)=NN2c2ccc(S(N)(=O)=O)cc2)cc1 (stereo unspecified)	·	·	·	-2	·	+
CC1Cc2ccccc2N1C(=O)c1cc2c(=O)n3ccccc3nc2n1C (stereo unspecified)	0	3	5	8	-6	4
